# Measured values reported in the supplement of paper PMC4894684.
# Counter-ions that a name gives are not always drawn. ± gives the standard deviation of the averaged measurements.
# Test system: Toxoplasma gondii RH (in HFF)
# Experiment: parasite growth relative to the screen mean (all compounds = 100%); higher = less inhibition of parasite growth
# Details: 5 µM; 72 h; oxygen 21 %
# In short: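 Each value is parasite growth expressed against the screen mean, averaged over two screens, where the mean of all compounds = 100%. The screen used 5 µM final compound on confluent human foreskin fibroblasts infected with RH β-Gal–GFP Toxoplasma (MOI 1:5) within 2 h and grown 72 h at 21% O2. Parasite number was measured by a CPRG β-Gal assay against in-plate standard curves.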
row,Compound,parasite growth
1,CN(CCOc1ccc(-c2ccc3c(c2)OCO3)cc1C(C)(C)C)CC(=O)O,110 ± 38%
2,CCCCc1nn(-c2ccccc2C(F)(F)F)c(=O)n1Cc1ccc(-c2ccccc2S(=O)(=O)NC(=O)c2sccc2C)cc1,137 ± 20%
3,Cn1cc(C2=C(c3cn(CCCSC(=N)N)c4ccccc34)C(=O)NC2=O)c2ccccc21 [Ro 31-8220 mesylate],< 0%
4,CNC(=O)c1cc2c(cn1)[nH]c1ccccc12,124 ± 19%
5,CC(CCc1ccc(O)cc1)NCCc1ccc(O)c(O)c1 (stereo not given) [Dobutamine hydrochloride],176 ± 7.3%
6,O=S(=O)(c1ccccc1)N(CC(F)(F)F)c1ccc(C(O)(C(F)(F)F)C(F)(F)F)cc1,132 ± 5.8%
7,C=CCn1c(=O)n([C@@H]2O[C@H](CO)[C@@H](O)[C@H]2O)c2nc(N)[nH]c(=O)c21,116 ± 8.2%
8,COc1cc(CNC(=O)CCCC/C=C/C(C)C)ccc1O [(E)-Capsaicin],135 ± 14%
9,CC[C@H](C)C(=O)O[C@H]1C[C@@H](C)C=C2C=C[C@H](C)[C@H](CC[C@@H]3C[C@@H](O)CC(=O)O3)[C@H]21 [Lovastatin],128 ± 17%
10,Cl/C(=C\n1cncn1)c1ccc(Cl)cc1Cl [Loreclezole hydrochloride],146 ± 12%
11,O=C(NCCCCCCNC(=O)ON=C1CCCCC1)ON=C1CCCCC1,28.7 ± 2.9%
12,O=C(O)c1cccnc1C(=O)O [Quinolinic acid],125 ± 12%
13,Cc1cc(F)c(Nc2ncnc3cc(OCc4ccccc4)ccc23)cc1O,11.2 ± 13%
14,NC(=O)Nc1sc(-c2ccc(F)cc2)cc1C(N)=O,77.1 ± 11%
15,CCS(=O)(=O)N1CCC[C@@H]2CN3CCc4cc(OC)ccc4[C@@H]3C[C@@H]21,125 ± 31%
